# In the supplement of paper PMC11732987, “Enantioselective OTUD7B fragment discovery through chemoproteomics screening and high-throughput optimisation” (Communications Chemistry, 2025):
# Unmarked numbers belong to inactive results.
# Columns and labels:
# Assay in all cases: log2 ratio of Biotin-Ahx-Ub-VS probe labelling (fragment/DMSO); higher = less target engagement (more negative = stronger competition), active = hit call of the paper (q ≤ 0.05, log2 ratio ≤ -1)
# Settings in all cases: compound concentration: 200 uM; treatment time: 3 h
# OTUD6B = molecular target: T1, OTUD6B (UniProt Q8N6M0)
# T1 sequence (whole entry): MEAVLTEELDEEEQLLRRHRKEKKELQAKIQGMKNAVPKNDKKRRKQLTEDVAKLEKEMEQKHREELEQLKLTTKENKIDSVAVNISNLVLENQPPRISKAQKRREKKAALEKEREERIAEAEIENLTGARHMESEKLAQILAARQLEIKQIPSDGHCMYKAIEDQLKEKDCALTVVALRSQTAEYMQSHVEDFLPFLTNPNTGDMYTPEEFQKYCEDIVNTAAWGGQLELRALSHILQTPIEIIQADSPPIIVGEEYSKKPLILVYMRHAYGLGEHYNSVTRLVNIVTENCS
# In short: (§1)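 HEK293T lysate (495 µg per sample, in Tris/CHAPS/IGEPAL buffer with protease inhibitors) was treated in triplicate with fragment at 200 µM or with DMSO for 3 h. It was then treated with Biotin-Ahx-Ub-VS (0.5 µM final) for 1 h. Labelled DUBs were NeutrAvidin-enriched, digested with LysC and trypsin, and run by diaPASEF LC-MS/MS. Spectronaut label-free quantities were global-median-normalised. Values are average log2 ratios fragment/DMSO by unpaired t-test, using proteins with ≥2 unique peptides.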
# OTUD7B = molecular target: T2, OTUD7B (UniProt Q6GQQ9)
# T2 sequence (whole entry): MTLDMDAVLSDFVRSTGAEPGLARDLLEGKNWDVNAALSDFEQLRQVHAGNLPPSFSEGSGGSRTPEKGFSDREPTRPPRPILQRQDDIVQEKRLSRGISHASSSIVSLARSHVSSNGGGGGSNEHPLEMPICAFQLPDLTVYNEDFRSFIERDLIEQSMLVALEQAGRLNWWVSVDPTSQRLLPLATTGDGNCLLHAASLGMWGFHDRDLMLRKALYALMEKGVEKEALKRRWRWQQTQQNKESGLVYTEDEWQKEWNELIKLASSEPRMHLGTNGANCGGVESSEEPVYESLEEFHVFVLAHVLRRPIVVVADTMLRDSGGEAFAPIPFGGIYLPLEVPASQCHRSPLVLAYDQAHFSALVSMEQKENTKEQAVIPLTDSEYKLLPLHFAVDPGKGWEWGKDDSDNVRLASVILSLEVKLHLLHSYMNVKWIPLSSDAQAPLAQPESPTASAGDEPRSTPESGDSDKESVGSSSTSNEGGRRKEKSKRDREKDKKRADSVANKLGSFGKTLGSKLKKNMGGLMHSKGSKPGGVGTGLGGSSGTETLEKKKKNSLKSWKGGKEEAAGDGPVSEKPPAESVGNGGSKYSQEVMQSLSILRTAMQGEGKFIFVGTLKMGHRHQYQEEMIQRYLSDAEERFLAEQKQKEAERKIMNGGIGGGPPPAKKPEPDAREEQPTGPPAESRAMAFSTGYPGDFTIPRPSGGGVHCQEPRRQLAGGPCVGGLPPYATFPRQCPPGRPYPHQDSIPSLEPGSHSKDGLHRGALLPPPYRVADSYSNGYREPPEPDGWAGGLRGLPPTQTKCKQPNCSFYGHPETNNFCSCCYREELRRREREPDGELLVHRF
# In short: as §1
# PRPF8 = PRPF8 (UniProt Q6P2Q9)
# In short: as §1
# PSMD7 = molecular target: T3, PSMD7 (UniProt P51665)
# T3 sequence (whole entry): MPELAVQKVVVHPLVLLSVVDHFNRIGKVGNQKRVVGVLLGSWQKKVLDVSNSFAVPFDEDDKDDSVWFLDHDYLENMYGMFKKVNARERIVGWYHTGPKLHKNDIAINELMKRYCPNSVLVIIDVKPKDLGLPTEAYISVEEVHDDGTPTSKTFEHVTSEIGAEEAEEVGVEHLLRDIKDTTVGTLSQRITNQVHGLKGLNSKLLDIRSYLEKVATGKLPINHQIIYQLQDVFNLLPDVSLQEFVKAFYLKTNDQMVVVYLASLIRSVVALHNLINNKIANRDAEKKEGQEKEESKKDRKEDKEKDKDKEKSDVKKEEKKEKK
# In short: as §1
# UCHL1 = UCHL1 (UniProt P09936)
# In short: as §1
# UCHL3 = molecular target: T4, UCHL3 (UniProt P15374)
# T4 sequence (whole entry): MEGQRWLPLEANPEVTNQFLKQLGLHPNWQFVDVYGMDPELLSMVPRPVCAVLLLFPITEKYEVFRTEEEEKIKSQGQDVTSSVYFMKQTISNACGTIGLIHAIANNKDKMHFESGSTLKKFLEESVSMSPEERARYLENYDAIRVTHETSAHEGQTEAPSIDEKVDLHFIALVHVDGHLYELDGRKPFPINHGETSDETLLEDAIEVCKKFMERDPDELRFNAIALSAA
# In short: as §1
# UCHL5 = molecular target: T5, UCHL5 (UniProt Q9Y5K5)
# T5 sequence (whole entry): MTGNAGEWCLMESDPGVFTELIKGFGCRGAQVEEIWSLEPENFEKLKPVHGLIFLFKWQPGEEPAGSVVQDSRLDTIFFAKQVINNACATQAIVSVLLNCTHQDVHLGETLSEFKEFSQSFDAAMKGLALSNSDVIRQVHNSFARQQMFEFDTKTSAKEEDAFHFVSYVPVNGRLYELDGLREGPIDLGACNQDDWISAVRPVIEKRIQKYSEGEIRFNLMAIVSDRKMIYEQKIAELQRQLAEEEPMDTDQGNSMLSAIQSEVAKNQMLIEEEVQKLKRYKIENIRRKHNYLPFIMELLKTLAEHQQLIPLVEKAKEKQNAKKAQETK
# In short: as §1
# USP10 = USP10 (UniProt Q14694)
# In short: as §1
# USP15 = molecular target: T6, USP15 (UniProt Q9Y4E8)
# T6 sequence (whole entry): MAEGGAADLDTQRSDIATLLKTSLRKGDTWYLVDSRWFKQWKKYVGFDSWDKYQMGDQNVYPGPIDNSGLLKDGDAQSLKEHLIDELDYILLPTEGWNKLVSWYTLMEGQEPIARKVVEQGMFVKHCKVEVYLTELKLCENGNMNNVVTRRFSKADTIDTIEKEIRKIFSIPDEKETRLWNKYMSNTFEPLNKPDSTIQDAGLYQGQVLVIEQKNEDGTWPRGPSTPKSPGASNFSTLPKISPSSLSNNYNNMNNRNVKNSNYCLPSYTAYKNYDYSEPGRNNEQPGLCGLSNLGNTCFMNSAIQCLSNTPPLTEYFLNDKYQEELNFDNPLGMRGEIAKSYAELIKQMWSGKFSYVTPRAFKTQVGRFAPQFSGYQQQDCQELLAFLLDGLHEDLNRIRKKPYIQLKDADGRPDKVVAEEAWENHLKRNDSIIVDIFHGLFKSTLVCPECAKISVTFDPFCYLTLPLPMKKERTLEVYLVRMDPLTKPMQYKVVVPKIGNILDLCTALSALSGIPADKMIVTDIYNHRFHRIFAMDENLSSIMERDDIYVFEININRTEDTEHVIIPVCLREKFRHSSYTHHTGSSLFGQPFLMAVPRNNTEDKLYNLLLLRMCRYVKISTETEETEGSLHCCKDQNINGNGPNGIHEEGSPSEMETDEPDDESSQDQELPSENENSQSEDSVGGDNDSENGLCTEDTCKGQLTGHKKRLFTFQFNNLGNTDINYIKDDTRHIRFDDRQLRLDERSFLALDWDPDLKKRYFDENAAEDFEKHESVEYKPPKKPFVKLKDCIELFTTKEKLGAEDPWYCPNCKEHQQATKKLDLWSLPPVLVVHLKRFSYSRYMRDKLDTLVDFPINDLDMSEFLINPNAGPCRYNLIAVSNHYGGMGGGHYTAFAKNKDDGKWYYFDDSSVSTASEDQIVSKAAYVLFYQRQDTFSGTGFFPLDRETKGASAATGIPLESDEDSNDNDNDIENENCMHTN
# In short: as §1
# USP16 = USP16 (UniProt Q9Y5T5)
# In short: as §1
# Chain of UCHL1 (P09936 whole entry, looked up): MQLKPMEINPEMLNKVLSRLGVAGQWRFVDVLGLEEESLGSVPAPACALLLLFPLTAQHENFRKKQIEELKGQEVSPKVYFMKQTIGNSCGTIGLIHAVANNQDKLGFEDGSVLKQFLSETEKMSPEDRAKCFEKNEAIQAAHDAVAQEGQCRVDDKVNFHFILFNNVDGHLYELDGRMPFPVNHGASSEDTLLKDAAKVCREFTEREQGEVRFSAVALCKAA
# Chain of USP10 (Q14694 whole entry): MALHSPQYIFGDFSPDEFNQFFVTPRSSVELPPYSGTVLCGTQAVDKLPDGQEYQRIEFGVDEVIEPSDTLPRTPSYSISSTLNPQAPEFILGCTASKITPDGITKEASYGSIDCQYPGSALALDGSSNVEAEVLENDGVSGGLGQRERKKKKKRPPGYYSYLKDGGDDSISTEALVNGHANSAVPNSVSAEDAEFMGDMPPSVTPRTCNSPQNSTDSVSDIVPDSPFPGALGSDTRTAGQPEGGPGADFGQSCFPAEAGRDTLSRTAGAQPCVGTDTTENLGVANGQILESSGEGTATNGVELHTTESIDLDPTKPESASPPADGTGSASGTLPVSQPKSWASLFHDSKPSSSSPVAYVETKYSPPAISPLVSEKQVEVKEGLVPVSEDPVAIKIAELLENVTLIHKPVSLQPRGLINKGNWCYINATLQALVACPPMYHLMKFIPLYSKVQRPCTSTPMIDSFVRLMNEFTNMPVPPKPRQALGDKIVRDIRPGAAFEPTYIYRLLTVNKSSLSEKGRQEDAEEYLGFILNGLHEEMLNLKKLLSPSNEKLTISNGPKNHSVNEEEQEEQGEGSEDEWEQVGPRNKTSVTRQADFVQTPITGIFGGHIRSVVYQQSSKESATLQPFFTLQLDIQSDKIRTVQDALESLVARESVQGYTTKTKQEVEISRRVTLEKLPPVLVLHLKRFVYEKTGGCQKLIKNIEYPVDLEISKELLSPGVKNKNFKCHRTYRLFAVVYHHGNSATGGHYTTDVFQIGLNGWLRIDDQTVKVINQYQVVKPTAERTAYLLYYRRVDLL
# Chain of USP16 (Q9Y5T5 whole entry, looked up): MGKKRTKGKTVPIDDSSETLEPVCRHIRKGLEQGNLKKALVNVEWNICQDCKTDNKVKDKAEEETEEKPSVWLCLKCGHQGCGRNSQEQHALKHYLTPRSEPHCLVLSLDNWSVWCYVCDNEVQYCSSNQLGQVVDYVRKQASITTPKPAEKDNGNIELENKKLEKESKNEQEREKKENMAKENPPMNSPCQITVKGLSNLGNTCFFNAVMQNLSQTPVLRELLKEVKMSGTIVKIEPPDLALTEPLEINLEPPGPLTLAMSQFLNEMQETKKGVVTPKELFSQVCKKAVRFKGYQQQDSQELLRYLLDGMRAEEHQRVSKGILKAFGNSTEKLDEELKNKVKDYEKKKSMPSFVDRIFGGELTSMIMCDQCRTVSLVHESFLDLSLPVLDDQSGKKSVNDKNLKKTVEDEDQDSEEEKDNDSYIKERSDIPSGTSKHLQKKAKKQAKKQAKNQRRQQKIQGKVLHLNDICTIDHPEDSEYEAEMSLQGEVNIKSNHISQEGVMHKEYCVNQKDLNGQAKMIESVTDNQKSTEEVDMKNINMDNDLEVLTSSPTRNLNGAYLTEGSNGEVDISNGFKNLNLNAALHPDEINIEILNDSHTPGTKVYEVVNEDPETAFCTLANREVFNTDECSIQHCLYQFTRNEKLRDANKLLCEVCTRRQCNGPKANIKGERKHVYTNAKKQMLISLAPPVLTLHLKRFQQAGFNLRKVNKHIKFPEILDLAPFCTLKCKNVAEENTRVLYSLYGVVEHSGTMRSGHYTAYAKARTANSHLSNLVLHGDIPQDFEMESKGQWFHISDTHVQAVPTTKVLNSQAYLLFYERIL
smiles,measurement,setting,value
O=C(CCl)NCc1ccc(Cl)cc1,log2 ratio of Biotin-Ahx-Ub-VS probe labelling,OTUD6B,-0.0688
same,log2 ratio of Biotin-Ahx-Ub-VS probe labelling,OTUD7B,-0.726
same,log2 ratio of Biotin-Ahx-Ub-VS probe labelling,PRPF8,0.0877
same,log2 ratio of Biotin-Ahx-Ub-VS probe labelling,PSMD7,0.0253
same,log2 ratio of Biotin-Ahx-Ub-VS probe labelling,UCHL1,-1.24 (active)
same,log2 ratio of Biotin-Ahx-Ub-VS probe labelling,UCHL3,0.379
same,log2 ratio of Biotin-Ahx-Ub-VS probe labelling,UCHL5,-0.00645
same,log2 ratio of Biotin-Ahx-Ub-VS probe labelling,USP10,-0.179
same,log2 ratio of Biotin-Ahx-Ub-VS probe labelling,USP15,0.049
same,log2 ratio of Biotin-Ahx-Ub-VS probe labelling,USP16,-0.354
